Experimental data taken from PubChem BioAssay (EPA / NIEHS).
Records with an inconclusive call do not appear. Activity calls are given as the source filed them. Rule for the calls: active = hit-call score of the fitted dose curve at least 0.9, where 1 is the maximum; inconclusive = response in the unintended direction; inactive = score below 0.9.

Biological target: Luciferin 4-monooxygenase (Photinus pyralis) (UniProt P08659)
Sequence (P08659 whole entry, looked up): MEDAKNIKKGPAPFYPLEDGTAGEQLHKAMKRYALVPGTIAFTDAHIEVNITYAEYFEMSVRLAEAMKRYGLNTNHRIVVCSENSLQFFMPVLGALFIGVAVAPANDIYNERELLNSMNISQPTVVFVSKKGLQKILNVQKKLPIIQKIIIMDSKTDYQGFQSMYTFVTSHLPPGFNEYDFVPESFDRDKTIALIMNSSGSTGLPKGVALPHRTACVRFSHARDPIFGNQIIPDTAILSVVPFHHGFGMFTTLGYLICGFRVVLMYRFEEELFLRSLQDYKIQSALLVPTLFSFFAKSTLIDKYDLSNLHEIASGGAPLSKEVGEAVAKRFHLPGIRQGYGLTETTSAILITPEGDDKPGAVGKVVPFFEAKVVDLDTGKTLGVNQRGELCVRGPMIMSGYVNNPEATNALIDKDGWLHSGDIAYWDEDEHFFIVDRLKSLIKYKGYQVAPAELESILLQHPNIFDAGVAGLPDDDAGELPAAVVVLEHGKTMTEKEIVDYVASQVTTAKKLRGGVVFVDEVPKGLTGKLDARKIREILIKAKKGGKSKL
Experiment: CCTE_Simmons_QuantiLum_inhib_2: CCTE's Firefly Luciferase Inhibition Assay, Simmons Lab (AID 2283767);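 for AC50: potency for inhibitors that lower luciferase luminescence relative to DMSO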
How it was run: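 Eight-point titrations of each chemical, 5 nM–87.5 uM final in 0.5% DMSO, were run in three biological replicates against recombinant luciferase for 30 min at 37C. Bioluminescence signal loss, read on reagent injection, gave the inhibition endpoint.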
In the case of `CN(C)c1ccc(O)c2c1C[C@H]1C[C@H]3[C@H](N(C)C)C(=O)C(C(N)=O)=C(O)[C@@]3(O)C(=O)C1=C2O`, the outcome is reported as “inactive”. For `CC(C)=CCCC(C)=CCCC(C)=CCO`, the outcome was “inactive”. With `CCCCCCCCCCCCCCCC(=O)OC[C@H](O)[C@H]1OC(=O)C(O)=C1O` the outcome was “inactive”. For `CSc1nc(NC2CC2)nc(NC(C)(C)C)n1`, the outcome was “inactive”. In the case of `CCCCCCCCCCCCCOS(=O)(=O)O`, the outcome is reported as “inactive”. For `Cc1ccc(C(C)C)cc1O`, the outcome was “inactive”. In the case of `O=Nc1ccc(Nc2ccccc2)cc1`, the AC50 is reported as 53.8 µM (active). For `O=c1cc(-c2ccccc2)oc2cc(O)cc(O)c12`, the AC50 was 5.53 µM (active). With `Cc1ccc(O)c(C(C)(C)C)c1` the outcome was “inactive”. For `CC(C)=CCCC(C)CC=O` (centres undefined), the outcome was “inactive”. For `COc1ccc(O)cc1`, the outcome was “inactive”. With `c1ccc2c(c1)c1cccc3ccc4cccc2c4c31` the outcome was “inactive”. In the case of `O=C(Cl)c1cccc(C(=O)Cl)c1`, the outcome is reported as “inactive”. For `CCCCc1ccc(N)cc1`, the outcome was “inactive”. For `c1ccc2[nH]ccc2c1`, the outcome was “inactive”. In the case of `COc1cc(C(C)(C)C)c(O)c(C(C)(C)C)c1`, the outcome is reported as “inactive”. For `CC(C)c1cccc(O)c1`, the outcome was “inactive”.

Test system: not listed separately
Experiment: ACEA_AR_agonist_AUC_viability: ACEA Biosciences xCELLigence Real-Time Cell Analysis on Androgen Receptor Agonism for Viability (AID 2283775);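 for AC50: viability read 80 hours after compound addition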
How it was run: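 Viability endpoint from xCELLigence impedance in 22Rv1 prostate cells at 80 h. Eight-point series, 100 uM maximum final.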
In the case of `CCCCCCCCCCCCCCCC(=O)OC[C@H](O)[C@H]1OC(=O)C(O)=C1O`, the outcome is reported as “inactive”. In the case of `CC(=O)OCCC(C)CC(C)(C)C` (centres undefined), the outcome is reported as “inactive”. In the case of `CSc1nc(NC2CC2)nc(NC(C)(C)C)n1`, the outcome is reported as “inactive”. In the case of `CCN(CC)CCOC(=O)c1ccc(N)cc1`, the AC50 is reported as 20.5 µM (active). In the case of `c1ccc(CCCc2ccccn2)cc1`, the outcome is reported as “inactive”. For `Cc1ccc(C(C)C)cc1O`, the outcome was “inactive”. With `CC1COc2ccccc2N1C(=O)C(Cl)Cl` (centres undefined) the AC50 was 2.33 µM (active). With `CCCCCCCCCCC(CO)CCCCCCCC` (centres undefined) the AC50 was 9.96 µM (active). With `O=Nc1ccc(Nc2ccccc2)cc1` the outcome was “inactive”. With `CC1(C)C(=O)N(Br)C(=O)N1Cl` the outcome was “inactive”. In the case of `Cc1ccc(O)c(C(C)(C)C)c1`, the outcome is reported as “inactive”. With `CC(C)=CCCC(C)CC=O` (centres undefined) the outcome was “inactive”. For `COc1ccc(O)cc1`, the outcome was “inactive”. For `CCCCc1ccc(N)cc1`, the outcome was “inactive”. With `NC(=O)Nc1ccc(Cl)cc1` the outcome was “inactive”. With `O=C(O)c1ccc([N+](=O)[O-])cc1` the outcome was “inactive”. In the case of `CCN(CC)c1ccc(C(=C2C=CC(=[N+](CC)CC)C=C2)c2ccc(S(=O)(=O)O)cc2S(=O)(=O)[O-])cc1`, the outcome is reported as “inactive”. With `c1ccc2[nH]ccc2c1` the outcome was “inactive”. With `COc1cc(C(C)(C)C)c(O)c(C(C)(C)C)c1` the outcome was “inactive”.

Test system: not listed separately
Experiment: ACEA_AR_antagonist_AUC_viability: ACEA Biosciences xCELLigence Real-Time Cell Analysis on Androgen Receptor Antagonism for Viability (AID 2283776);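 note: 22Rv1 human prostate cancer cells growing on impedance electrode plates; area under impedance growth curve at 80 h after dosing as viability; hits lower the growth signal relative to DMSO meaning cytotoxicity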
How it was run: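 Impedance read-out (RT-CES): area under growth curve at 80 h post-dose, loss of signal scored vs DMSO baseline. 22Rv1 cells; 8-pt 1:4 series, top 100 uM final, ≤0.5% DMSO; biological duplicate.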
In the case of `CCN(CC)CCOC(=O)c1ccc(N)cc1`, the outcome is reported as “inactive”. In the case of `CCCCCCCCCCCCCOS(=O)(=O)O`, the outcome is reported as “inactive”. For `CC1COc2ccccc2N1C(=O)C(Cl)Cl` (centres undefined), the AC50 was 4.63 µM (active). With `O=c1cc(-c2ccccc2)oc2cc(O)cc(O)c12` the outcome was “inactive”. For `CC(C)=CCCC(C)CC=O` (centres undefined), the outcome was “inactive”. With `O=C(Cl)c1cccc(C(=O)Cl)c1` the AC50 was 8.27 µM (active). In the case of `CCCCc1ccc(N)cc1`, the outcome is reported as “inactive”. With `c1ccc2[nH]ccc2c1` the outcome was “inactive”.
